KCNQ2 pot: KCNQ2 (rat) channel potentiation; O88943; CHO-K1 KCNQ2, FluxOR thallium flux fluorescence; active compounds read high; B-score at 10 µM; 310,000 tested, 0.54% active;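 active means fluorescence ratio B-score at least 3 SD of library B-scores, with initial fluorescence B-score within 3 of them, cut at about 5.3 in these data; same plate scores as AID 2156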;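 further: B-score of peak minus minimum over baseline fluorescence ratio after K+ and Tl+ stimulus; positive B-score means potentiation of KCNQ2 with more thallium influx and brighter signal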
KCNQ2 block: inhibitors of rat KCNQ2 potassium channel; B-score at 10 µM; O88943; AID 2156; CHO-K1 KCNQ2, FluxOR thallium flux, 20 min; active compounds read low; 310,000 tested, 1.1% active;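 active means fluorescence ratio B-score at most minus 3 library SDs, with starting brightness B-score within 2 library SDs, cut at about -5.5 in these data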
Kir21 conf inh: confirmation of mouse Kir2.1 potassium channel inhibitors. shares compounds with KCNQ2 pot. Kir2.1-expressing cells, FluxOR thallium flux fluorescence; active compounds read low. Tl flux remaining, % of negative control (active compounds read low), % at 10 µM. 2,300 tested, 41% active;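 active means Primary-screen hit whose thallium flux fell at least 3 control SD below untreated wells in both duplicates, with normal baseline fluorescence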
HEK293 Tl flux: counter-screen for Kir2.1 inhibitors: effect in parental HEK293 cells; shares compounds with KCNQ2 pot; FluxOR thallium flux fluorescence; 0% = unstimulated blank wells; FluxOR signal as % of negative control (100 = no effect), % at 10 µM; 2,300 tested, 19% active; AID 2105;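 active means dye signal at least 3 control SD above or below untreated wells in both duplicates, raw fluorescence within 3, either direction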;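 further: percent is based on the flux ratio of peak minus minimum fluorescence over baseline F0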
CHO-K1 Tl ctr: counter-screen for KCNQ2 potentiators: effect in parental CHO-K1 cells; shares compounds with KCNQ2 pot; FluxOR thallium flux fluorescence; zero = vehicle mean+3SD, 100% = vehicle-minus-blank window; activity increase over 3SD of controls, % at 10 µM; 1,200 tested, 43% active;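 active means signal rise of at least 3 SD above the untreated control mean, in both duplicate wells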;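 further: counter screen of KCNQ2 potentiator hits so any rise reflects channel-independent effects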
KCNQ1 pot spec: human KCNQ1 counter-target activity of KCNQ2 potentiators; shares compounds with KCNQ2 pot; CHO KCNQ1 stable, FluxOR thallium flux fluorescence; beyond 3SD, as % of vehicle-control signal; activation over 3SD threshold, % at 10 µM; 1,200 tested, 28% active; AID 2283;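 active means fluorescence ratio rise of at least 3 SD of vehicle wells above their mean, in both replicate wells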
KCNQ2 pot confirm: rat KCNQ2 channel potentiator confirmation; shares compounds with KCNQ2 pot; CHO-KCNQ2 cells, FluxOR thallium flux fluorescence; potentiation, less the hit threshold, % at 10 µM; 1,200 tested, 68% active; AID 2287;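 active means fluorescence ratio rising 3 SD or more over the vehicle control mean in both replicates, plus primary screen hit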;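 further: peak minus minimum thallium fluorescence divided by baseline after K/Tl stimulus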
Kir21 spec: mouse Kir2.1 off-target activity of KCNQ2 potentiators; 1,200 tested, 2% active; HEK293 Kir2.1, FluxOR thallium flux fluorescence; shares compounds with KCNQ2 pot; AID 2345; activity over 3SD threshold, % at 10 µM;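 active means fluorescence ratio rise of at least 3 SD above the vehicle-control mean, seen in both replicates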
KCNQ2 W236L MoA: KCNQ2 potentiators acting on retigabine-insensitive rat KCNQ2 W236L mutant; 940 tested, 10% active; AID 2558; current increase over 3SD of negative controls (%), active compounds read high, % at 25 µM; shares compounds with KCNQ2 pot; CHO KCNQ2-W236L, automated patch clamp current;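 active means current increase at least 3 SD of the untreated controls above them in both duplicate recordings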
Target sequence (O88943 whole entry W236L, looked up): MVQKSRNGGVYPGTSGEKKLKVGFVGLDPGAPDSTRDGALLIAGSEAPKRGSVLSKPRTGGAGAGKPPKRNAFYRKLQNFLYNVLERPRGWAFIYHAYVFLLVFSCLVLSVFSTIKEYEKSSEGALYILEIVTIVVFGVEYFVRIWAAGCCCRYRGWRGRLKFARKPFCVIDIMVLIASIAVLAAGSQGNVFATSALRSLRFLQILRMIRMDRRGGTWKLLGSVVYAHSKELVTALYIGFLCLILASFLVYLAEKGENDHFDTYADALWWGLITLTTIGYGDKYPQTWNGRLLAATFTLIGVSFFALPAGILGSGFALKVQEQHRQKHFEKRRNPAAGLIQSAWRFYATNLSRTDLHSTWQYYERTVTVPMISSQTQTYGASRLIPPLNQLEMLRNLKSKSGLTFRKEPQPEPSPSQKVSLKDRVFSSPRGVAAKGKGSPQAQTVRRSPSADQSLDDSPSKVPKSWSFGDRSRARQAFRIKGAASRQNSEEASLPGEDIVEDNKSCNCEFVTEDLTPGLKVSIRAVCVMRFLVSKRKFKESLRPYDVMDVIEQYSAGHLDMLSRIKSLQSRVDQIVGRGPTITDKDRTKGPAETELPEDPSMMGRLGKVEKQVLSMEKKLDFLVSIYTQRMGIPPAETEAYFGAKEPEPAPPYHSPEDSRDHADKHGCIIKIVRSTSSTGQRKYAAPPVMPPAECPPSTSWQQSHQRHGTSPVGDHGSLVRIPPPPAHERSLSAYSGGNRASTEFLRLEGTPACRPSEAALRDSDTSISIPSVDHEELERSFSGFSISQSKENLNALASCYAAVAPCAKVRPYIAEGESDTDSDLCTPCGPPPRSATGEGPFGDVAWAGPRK
Of the large screens only hits and unclear results are named; the others gave an inactive call (follow-up assays come after a bar, where shown). Hits are enriched below; roughly 1.6% of the tested compounds scored in any of these assays.

Cc1ccc(NC(=O)C2CCN(S(=O)(=O)c3ccc4c(c3)NC(=O)C(C)S4)CC2)cc1Cl (stereo unspecified)	none
Cc1[nH]c2ccccc2c1SCC(=O)N1CCCc2ccccc21	none (no result: KCNQ2 pot) | Kir21 conf inh 54% | HEK293 Tl flux inactive
O=C(NCc1ccc(F)cc1)Nc1cccc(Cl)c1	KCNQ2 pot 5.8 | Kir21 conf inh inactive | HEK293 Tl flux inactive | CHO-K1 Tl ctr 87 | KCNQ1 pot spec 54 | KCNQ2 pot confirm 13 | Kir21 spec inactive | KCNQ2 W236L MoA inactive
COc1cc(CCN2C(=O)c3cccc4cccc(c34)C2=O)c(S(=O)(=O)N2CCCCCC2)cc1OC	none (no result: KCNQ2 pot)
COc1ccc(Cl)cc1NS(=O)(=O)c1ccc(OC)c(OC)c1	none (no result: KCNQ2 pot) | Kir21 conf inh 51% | HEK293 Tl flux 140%
O=S(=O)(NCCN1CCOCC1)c1ccc(-c2ccc(S(=O)(=O)NCCN3CCOCC3)cc2)cc1	none (no result: KCNQ2 pot)
C/C(=C\C(=O)c1ccccc1)NNC(=O)c1ccc(Cl)cc1	KCNQ2 pot 18 | Kir21 conf inh inactive | HEK293 Tl flux inactive | CHO-K1 Tl ctr inactive | KCNQ1 pot spec inactive | KCNQ2 pot confirm inactive | Kir21 spec inactive | KCNQ2 W236L MoA inactive
CC(C)Oc1ccccc1NC(=O)CSc1nc2ccccc2c(=O)n1C	none | Kir21 conf inh 58% | HEK293 Tl flux inactive
O=C(CN1CCC(NC(=O)Nc2ccccc2)CC1)Nc1ccc([N+](=O)[O-])cc1	none (no result: KCNQ2 pot)
O=C(Nc1ccc2ccccc2c1)c1ccc2[nH]c(=O)c(=O)[nH]c2c1	none
CCC(=O)N1N=C(c2ccc(Cl)cc2)CC1c1ccco1 (stereo unspecified)	none (no result: KCNQ2 pot)
COc1ccc(Cl)cc1NS(=O)(=O)c1cccc(C(=O)NCC2(N(C)C)CCCCC2)c1	none (no result: KCNQ2 pot)
CCc1nnc2c(NCCc3ccc(OC)c(OC)c3)nc3ccccc3n12	KCNQ2 pot 11 | Kir21 conf inh inactive | HEK293 Tl flux inactive | CHO-K1 Tl ctr 9.6 | KCNQ1 pot spec inactive | KCNQ2 pot confirm inactive | Kir21 spec inactive
Cc1ccc(N2NC(=O)/C(=C\c3cc4c(cc3[N+](=O)[O-])OCO4)C2=O)cc1C	none (no result: KCNQ2 pot) | Kir21 conf inh 76% | HEK293 Tl flux inactive
Cc1cc2cccc(C)c2nc1SCC(=O)NC1CCCCC1	KCNQ2 pot 13 | Kir21 conf inh inactive | HEK293 Tl flux inactive | CHO-K1 Tl ctr inactive | KCNQ1 pot spec inactive | KCNQ2 pot confirm 0.3 | Kir21 spec inactive | KCNQ2 W236L MoA inactive
COc1ccccc1Nc1nc(NCC2CCCO2)c2ccccc2n1 (stereo unspecified)	none (no result: KCNQ2 pot) | Kir21 conf inh 28% | HEK293 Tl flux inactive
CC(Sc1ncnc2sc(-c3ccccc3)cc12)C(=O)NCC1CCCO1 (stereo unspecified)	none
CC1CC(C)CN(S(=O)(=O)c2ccc(NC(=S)NC(=O)c3ccccc3)cc2)C1 (stereo unspecified)	none
C=CCN1C(=O)/C(=C\c2ccco2)C(C(=O)OC)=C1C	none
CCN1C(=O)/C(=C\c2ccco2)C(C(=O)OC)=C1C	none
Cc1cccc(C(=O)Nc2ccc3c(c2)ncn3C)c1	none
O=S(=O)(Nc1cccc(-c2nc3cccnc3s2)c1)c1ccc2c(c1)CCCC2	none (no result: KCNQ2 pot)
CCCCN=C(Nc1ccc(Cl)cc1)c1cccnc1	none
CCOC(=O)c1c(-c2ccc(OC)cc2)csc1NC(=O)CSc1ccccc1	none (no result: KCNQ2 pot)
CS(=O)(=O)c1ccc(C(=O)NC(Cc2ccccc2)c2ccccc2)cc1 (stereo unspecified)	none (no result: KCNQ2 pot)
CS(=O)(=O)c1ccc(Cl)c(NC(=O)c2cc(=O)[nH]c3ccc(S(=O)(=O)N4CCOCC4)cc23)c1	none
COc1cccc(CC(=O)Nc2ccccc2C(=O)N2CCOCC2)c1	none
CCc1cc2c(CN(C)Cc3ccccc3F)cc(=O)oc2cc1O	none (no result: KCNQ2 pot) | Kir21 conf inh inactive | HEK293 Tl flux inactive
Brc1csc(/C=N/Nc2nc3ccccc3s2)c1	none
CC(C)(C)c1ccc(S(=O)(=O)NCC(=O)N2CCN(Cc3ccccc3)CC2)cc1	none (no result: KCNQ2 pot)
C=CCn1c(C)nnc1SCC(=O)N1CCN(S(=O)(=O)c2ccccc2)CC1	none (no result: KCNQ2 pot)
Oc1ccccc1OCc1nc2ccccc2s1	none (no result: KCNQ2 pot)
C=CCN(c1ccccc1)S(=O)(=O)c1cccc(C(=O)NC2CCN(Cc3ccccc3)CC2)c1	none
O=C(CC1C(=O)N(c2ccccc2)C(=S)N1c1ccccc1)c1ccccc1 (stereo unspecified)	none (no result: KCNQ2 pot)
COC(CNC(=O)c1ccc(CS(=O)(=O)c2c(Cl)cccc2Cl)o1)OC	none
CN(CC(=O)Nc1cccc(F)c1)C(=O)c1cccc(S(=O)(=O)N2CC3(C)CC2CC(C)(C)C3)c1 (stereo unspecified)	KCNQ2 pot 9.2 | Kir21 conf inh inactive | HEK293 Tl flux inactive | CHO-K1 Tl ctr 92 | KCNQ1 pot spec 16 | KCNQ2 pot confirm 1.7 | Kir21 spec inactive | KCNQ2 W236L MoA inactive
Cc1ccc(-c2oc3ccccc3c(=O)c2O)cc1	KCNQ2 pot 5.6 | Kir21 conf inh inactive | HEK293 Tl flux 162% | CHO-K1 Tl ctr inactive | KCNQ1 pot spec inactive | KCNQ2 pot confirm 21 | Kir21 spec inactive | KCNQ2 W236L MoA inactive
CC1(C)Nc2ccc(O)cc2-c2c1ssc2=S	none (no result: KCNQ2 pot) | Kir21 conf inh 40.0% | HEK293 Tl flux inactive
COc1ccc(N2CCN(Cc3nc(N)nc(Nc4ccc(C)c(Cl)c4)n3)CC2)cc1	KCNQ2 pot 11 | Kir21 conf inh inactive | HEK293 Tl flux inactive | CHO-K1 Tl ctr 60 | KCNQ1 pot spec 7.2 | KCNQ2 pot confirm 21 | Kir21 spec inactive | KCNQ2 W236L MoA inactive
COc1cccc(NC(=O)NC(C)C2CC3CCC2C3)c1 (stereo unspecified)	KCNQ2 pot 12 | Kir21 conf inh inactive | HEK293 Tl flux inactive | CHO-K1 Tl ctr inactive | KCNQ1 pot spec inactive | KCNQ2 pot confirm inactive | Kir21 spec inactive | KCNQ2 W236L MoA inactive
CC1=CC(C)(C)n2c(O)c(N=N)c3c(C)ccc1c32	KCNQ2 pot 5.3 | Kir21 conf inh inactive | HEK293 Tl flux inactive | CHO-K1 Tl ctr 54 | KCNQ1 pot spec inactive | KCNQ2 pot confirm inactive | Kir21 spec inactive
COCC(C)NC(C(=O)Nc1cccc(C(C)=O)c1)c1ccccc1 (stereo unspecified)	none
CC1CCCN(C(=O)COC(=O)CNC(=O)c2ccc(Br)cc2)C1 (stereo unspecified)	none (no result: KCNQ2 pot)
CN(CC(=O)NCc1ccc2c(c1)OCO2)S(=O)(=O)c1ccc(F)cc1	none
O=C(NNC(=O)c1ccc(Cl)c(Cl)c1)c1cccnc1	none (no result: KCNQ2 pot)
